Bioassay records (PubChem)
LASV entry inh: Lassa virus entry inhibition | Lassa virus pseudotyped entry inhibition, cell-based qHTS | Potency, µM (titrated, usually from 49.2 µM), hits mostly inhibitors | hit rate 4.1% among 18,000
Marburg entry: inhibitors of Marburg virus binding or entry into cells; hit rate 6.5% among 18,000; Marburg virus pseudotype entry/binding inhibition, cell-based; Potency, µM (highest dose often 49.2 µM), usual class: inhibitors
Large screens that a line does not name were inactive; ! = a repeat was not active. Most compounds without a hit are left out; they make up all but 8.6% or so of the library. The call rests on the fitted dose curve; tested in HEK293 cells.

CC(=O)N1CCC[C@H]1C(=O)NCC1Cc2cc(-c3cccc(OC(F)(F)F)c3)ccc2O1 (stereo partly drawn)	none
O=C(Nc1ccccc1)c1cc([N+](=O)[O-])ccc1Cl	Marburg entry inconclusive
CC(C)[C@@H](OCc1ccccc1)[C@H](C)C=NO[C@H](C)c1cn([C@@H]2COC[C@@H]2O)nn1	none
CC(=O)c1ccc(C(=O)NCC2Cc3cccc(-c4ncccn4)c3O2)cc1 (stereo not drawn)	Marburg entry inconclusive
O=C1NCC2(CCN(CCc3ccccc3)CC2)O1	none
C=CCOC(=O)C(C(C)=O)[C@@H](NC(=O)OC)c1ccc(F)cc1 (stereo partly drawn)	none
C[C@H](N)CCCC(C)(C)O	none
CC(=O)SC[C@@H](Cc1ccccc1)C(=O)NCC(=O)OCc1ccccc1	none
COc1ccccc1-c1nccc(NCc2cccc(C)c2)n1	Marburg entry 13µM
CCCCCCCCCc1ccc(OCCOCCO)cc1	LASV entry inh 11µM, Marburg entry inconclusive
CCCOC(=O)c1cc(O)c(O)c(O)c1	Marburg entry 25µM
COc1cc(N)c(Cl)cc1C(=O)CCC1CCN(CCNS(C)(=O)=O)CC1	LASV entry inh inconclusive, Marburg entry 32µM!
COc1ccccc1-c1cc(NCc2cccnc2)ncn1	none
O=C(O)c1ccc(OCCCOc2ccc(C(=O)O)cc2)cc1	none
CO[C@H]1[C@H](NC(=O)c2ccsc2)c2ccccc2C12CCN(Cc1cnn(C)c1C)CC2	none
CNCC[C@@H](Oc1ccccc1C)c1ccccc1	Marburg entry 28.2µM!
CC(C)[C@@]1(NC(=O)[C@@H]2C[C@H]3c4cccc5[nH]cc(c45)C[C@@H]3N(C)C2)O[C@]2(O)[C@H]3CCCN3C(=O)CN2C1=O	Marburg entry inconclusive
[O][C@H]1[C@@H](O)[C@@H](CO)O[C@@H](O[C@@H]2[C@@H]3OC[C@H]2O[C@H](O[C@@H]2[C@@H](O)[C@H](C[C@@H]4[C@@H]5OC[C@H]4O[CH][C@@H]5O)O[C@H](CO)[C@@H]2OS(=O)(=O)O)[C@@H]3OS(=O)(=O)O)[C@@H]1O	Marburg entry 11µM
COCC1CCCN(Cc2ccc3c(c2)CN(C(=O)c2ccc(-c4ccc(C)o4)cc2)CCO3)C1 (stereo not drawn)	Marburg entry inconclusive
Cc1nnc(-c2ccc(C)c(-c3ccc(C(=O)Nc4cccc(C#N)c4)cc3)c2)o1	none (no result: LASV entry inh)
CN1CCCN(C(=O)[C@@H]2C[C@@H](Sc3nc4ccccc4[nH]3)CN2Cc2ccc(-c3ccccc3)cc2)CC1	Marburg entry inconclusive
CC(C)C[C@H](NC(=O)[C@H](CCCCN)NC(=O)[C@H](CCC(N)=O)NC(=O)[C@H](Cc1cnc[nH]1)NC(=O)[C@H](Cc1cnc[nH]1)NC(=O)[C@@H](N)C(C)C)C(=O)N[C@H](C(=O)N[C@@H](Cc1ccccc1)C(=O)N[C@@H](Cc1ccccc1)C(=O)N[C@@H](C)C(=O)N[C@@H](CCC(=O)O)C(=O)N[C@@H](CC(=O)O)C(=O)N[C@H](C(=O)NCC(=O)N[C@@H](CO)C(=O)N[C@@H](CC(N)=O)C(=O)N[C@@H](CCCCN)C(=O)O)C(C)C)C(C)C	none
CC(C)CON=C1C[C@@H](O)[C@@H](O)[C@@H]2[C@H]3C(=O)N(C4CCCCC4)C(=O)[C@@H]3CC[C@@H]12	none (no result: LASV entry inh)
OC[C@H]1OC([S-])[C@H](O)[C@@H](O)[C@@H]1O.[Au+] (stereo partly drawn)	none
C[C@@H]1C=CCC(=O)N[C@@H](c2ccc3ccccc3c2)[C@H](C)C=CCC(=O)N[C@@H]1c1ccc2ccccc2c1	Marburg entry inconclusive
O=C(c1cccnc1)C1CCCN(Cc2ccc3c(c2)CN(C(=O)c2ccc4[nH]ccc4c2)CCO3)C1 (stereo not drawn)	Marburg entry inconclusive
C[C@H]1O[C@@H](O[C@H]2[C@@H](O)C[C@H](O[C@H]3[C@@H](O)C[C@H](O[C@H]4CC[C@]5(C)C6CC[C@]7(C)[C@@H](C8=CC(=O)OC8)CC[C@]7(O)C6CC[C@@H]5C4)O[C@@H]3C)O[C@@H]2C)C[C@H](O)[C@@H]1O (stereo partly drawn)	LASV entry inh 0.0025µM, Marburg entry inconclusive
CCCCC/C=C\C/C=C\C/C=C\C/C=C\CCCC(=O)NCc1ccc(O)c(OC)c1	LASV entry inh 7.94µM, Marburg entry inconclusive
COc1cccc2c1CCCC2CCCN1CCN(C2CCCCC2)CC1 (stereo not drawn)	LASV entry inh 22µM!, Marburg entry 13µM
O=S(=O)(O)c1cc(I)c(O)c2ncccc12	LASV entry inh inconclusive
CCCOC(=O)c1ccc(O)cc1	none
CCN1C(=NCc2cccc(Cl)c2)N[C@@H](CCc2ccccc2)[C@H](C(=O)OC)[C@H]1C	none
O=C(NN1CCCC1)NS(=O)(=O)c1ccc(Cl)cc1	none
CC(C)(C)c1ccc(C(=O)CCCN2CCC(OC(c3ccccc3)c3ccccc3)CC2)cc1	LASV entry inh 8.91µM
NCCc1cnc[nH]1	none
CCN1C(=NCC(C)C)NC(c2cccc(F)c2)C(C(=O)OC)=C1C (stereo not drawn)	none
CN1CCN([C@@H]2C[S+](=O)([O-])N[C@@H]2COCc2ccccc2)CC1	none
COc1c(C)c2c(c(O)c1C/C=C(\C)CCC(=O)OCCN1CCOCC1)C(=O)OC2	LASV entry inh 1.1µM, Marburg entry 1.1µM
CC#C[C@]1(O)CC[C@H]2[C@@H]3CCC4=CC(=O)CCC4=C3[C@@H](c3ccc(N(C)C)cc3)C[C@@]21C	LASV entry inh 31.6µM, Marburg entry inconclusive
O=C(Nc1cccc(N2CCC(NCc3cnn(-c4cccc(F)c4)c3)CC2)c1)c1ccncc1	Marburg entry 2.5µM
Cc1ccc2c(c1)C1(CCN(CCc3nc(-c4ccccc4)oc3C)CC1)OC(=O)N2	LASV entry inh 13µM, Marburg entry inconclusive
CC(C)(C)c1cc(/C=C(\C#N)C(N)=S)cc(C(C)(C)C)c1O	LASV entry inh 28.2µM, Marburg entry 4.47µM
O=C(O)c1ccccc1Nc1ccc(CCc2ccc(Cl)c(Cl)c2)cc1	none
CC[C@H](C)[C@H](NC(=O)[C@H](CC(=O)O)NC(=O)[C@H](CC(C)C)NC(=O)[C@H](NC(C)=O)C(c1ccccc1)c1ccccc1)C(=O)N[C@H](C(=O)N[C@@H](Cc1c[nH]c2ccccc12)C(=O)O)[C@@H](C)CC	none
CCCOc1ccc2nc(NC(=O)OC)sc2c1	LASV entry inh 3.2µM
